In all, about 190,000 compounds went through this assay and about 400 (0.21%) were called active. About 2% were inconclusive and are not listed. Shown is part of a subset that was picked to be rich in actives. Values without a mark were called inactive.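 How the source made its calls: active means percent activity GTP binding at least 20 points away from the 100% baseline, either down as inhibitor or up as activator; inconclusive means compound flagged as likely green fluorescent from well-wide comparison; inactive means the rest.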

Cell division control protein 42 homolog (Homo sapiens), sequence (P60953 whole entry, looked up): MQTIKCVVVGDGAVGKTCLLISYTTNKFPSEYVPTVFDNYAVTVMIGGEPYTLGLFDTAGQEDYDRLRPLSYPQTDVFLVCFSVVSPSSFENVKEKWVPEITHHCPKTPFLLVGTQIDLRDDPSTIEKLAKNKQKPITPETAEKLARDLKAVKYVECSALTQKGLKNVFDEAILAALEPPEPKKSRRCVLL

The test addresses Cell division control protein 42 homolog (Homo sapiens) (UniProt P60953). The test can be described thus: wildtype Cdc42 fluorescent GTP binding changes, either direction – biochemical, multiplex bead flow cytometry, Bodipy-GTP, primary screen (AID 761).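 Further: median bead fluorescence of bound Bodipy-FL-GTP at 100 nM; 0% = excess unlabeled GTP control and 100% = no compound control; below 100% means less GTP binding so inhibitor and above means activator.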 Conditions: GST-Cdc42 beads, at 10 µM, actives lie on both sides. (In general: Flow cytometry measures light scatter and fluorescence of single cells or particles in a stream.)
Take `OCCC1CN(Cc2cccn2-c2nccs2)CCN1CCc1ccccc1` (stereo unspecified): the percent activity (GTP binding) was 95%. The value for `O=C(/C=C/c1ccccc1[N+](=O)[O-])OC1CCCCC1=O` (stereo unspecified) was 97%; that for `COc1ccccc1CN(C)c1nnnn1-c1ccccc1` was 102%; that for `COC(=O)C(C)N=Cc1ccccc1` (stereo unspecified) was 97%. For the molecule `NC(N)=Nc1nc2ccc(Br)cc2c(=O)[nH]1`, the percent activity (GTP binding) was 93%. The value for `C=CCn1c(-c2sc(-c3ccccc3)nc2C)n[nH]c1=S` was 90%; that for `COc1cc(OC)c(C(=O)OCC(=O)N2CC(=O)Nc3ccccc32)cc1OC` was 103%.

On to `CCCn1nc(Oc2nc(NC(C)C)nc(N(C)C)n2)ccc1=O`, for which the percent activity (GTP binding) was 97%. In the case of `CCOc1ccc(N(CC(=O)NCCc2ccc(OC)cc2)S(C)(=O)=O)cc1`, the percent activity (GTP binding) was 100%.

As to `COc1ncnc2sc3c(c12)CCCC3`, the percent activity (GTP binding) was 103%. The value for `Cc1cccc2cc(CN(Cc3cccs3)C(c3nnnn3C3CCCC3)C(C)C)c(=O)[nH]c12` (stereo unspecified) was 72% (active).

On to `Nc1ccc(-c2sc(N)nc2-c2ccccc2)cc1`, for which the percent activity (GTP binding) was 97%.

In the case of `CC(=O)Nc1ccc(S(=O)(=O)Nc2ccc(-c3ccc4nnc(C)n4n3)cc2)cc1`, the percent activity (GTP binding) is 89%. For the molecule `CC(=O)NCCc1nc2cc(NC(=O)c3ccccc3)ccc2n1C`, the percent activity (GTP binding) was 102%. For `O=C(CC1Nc2ccccc2NC1=O)Nc1ccccc1NC(=O)CC1Nc2ccccc2NC1=O` (stereo unspecified), the percent activity (GTP binding) is 99%.

Regarding `CCOC(=O)c1ccc(Nc2cc(C)nc3nc(C)nn23)cc1`, the percent activity (GTP binding) was 99%. In the case of `Cc1cc(NC(=O)CN2C(=O)NC(C)(CCc3ccccc3)C2=O)no1` (stereo unspecified) it was 96%; in that of `CCOC(=O)C(CC)/C(C)=N\NC(=O)c1cccc(C)c1` (stereo unspecified), 92%; in that of `c1ccc(-n2nnnc2-c2cccnc2)cc1`, 95%. In the case of `O=C(N/N=C/c1ccco1)c1ccc(NC(=O)C2CC2)cc1` it was 92%; in that of `CC(C)NC(=S)NN=C1CCCCCCCCCCC1`, 93%; in that of `O=C(NCC(O)c1ccc([N+](=O)[O-])cc1)C1CCCCC1` (stereo unspecified), 97%.

As for `CCOC(=O)N1CCC(=NNC(N)=O)CC1`, the percent activity (GTP binding) is 102%.

As for `Cc1ccccc1CC1(CO)CCCN(C(=O)c2cc(-c3ccccc3)no2)C1` (stereo unspecified), the percent activity (GTP binding) was 98%.

In the case of `CC(C)(C)c1ccc(/C=C2\SC(=O)N=C2N)cc1`, the percent activity (GTP binding) is 96%. In the case of `CN(CCOc1ccccc1)Cc1nc2cc(Cl)ccc2c(=O)[nH]1` it was 93%.

The values above are taken from PubChem BioAssay AID761 (NMMLSC, 2007).
